For 40 compounds, growth results are on record in PubChem BioAssay (NCI).

The panel holds about 83,000 compounds, 20% with a hit somewhere; the sample as a whole holds those more often.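 For each line, cells grew in 96-well plates with the test compound present at a single concentration for 48 hours.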 Unmarked numbers belong to inactive results. Calls of active or inactive are those of the source.

The subject of the assay is T-47D breast. Put plainly: NCI-60 one-dose screen, 48 h (100 = growth as untreated, 0 = no growth, -100 = all killed). To be noted: 10 µM unless noted. On the procedure: Growth inhibition of the T-47D human tumor cell line is measured as a screen for anti-cancer activity. Cells are grown in 96 well plates and exposed to the test compound for 48 hours. Compounds are tested at a single concentration, which is 10^-5 M for most compounds. The reported endpoint is percent growth (GI% or GIPRCNT), where numbers from 0 - 100% represent growth inhibition, and numbers from -100% - 0 represent cell death. For example, a value of 40 represents 60% growth inhibition. A value of 0 means no net growth occurred over the course of the experiment. A value of -40 indicates 40% of cells at the beginning of the experiment died by the end of the experiment. A value of -100 means all cells are dead at the end of the experiment.
NCI-60 Human Tumor Cell Lines Screen was performed using the standard one-dose NCI protocol, which is described in more detail at https://dtp.cancer.gov/discovery_development/nci-60/default.htm.
Compounds with GIPRCNT values below 10 were considered active. Activity score was based on GIPRCNT using the following formula: […]
Score is 0 for GIPRCNT values of 100 or above, 50 for GIPRCNT values of 0, and 100 for GIPRCNT values of -100.
With `C=CCSC1=NC2C(N(CC)C(=O)N2CC)N1/N=C/C=C/c1ccccc1OC` (stereo not given), the growth is 68.9%.

With `Cc1cc(C)cc(NC2=C(Cl)C(=O)c3nc(C)ccc3C2=O)c1`, the growth was -20% (active). Then `CN1CCN(c2ccc(Nc3nc(NCCCNS(=O)(=O)c4cccc5ccccc45)c4sccc4n3)cc2)CC1`, with -2.47% (active). Then `Cc1ccc(N2CCN(C3=C(Cl)C(=O)c4ncccc4C3=O)CC2)cc1`, with -56.1% (active). For `O=C(COc1ccc(/C=C2\C(=O)Nc3ccc(F)cc32)cc1)Nc1ccccc1` the value was 97.7%; for `CCCCCc1ccc(S(=O)(=O)Nc2cc(-c3csc(N)n3)ccc2OC)cc1`, 83%.

Regarding `O=C(CSc1nc2ccccc2c(=O)n1CCc1ccccc1)Nc1ccc(S(=O)(=O)Nc2ccc(Cl)nn2)cc1`, the growth is 88.6%. For `C(=N\Nc1nc(N/N=C/c2ccc3c(c2)OCO3)nc(N2CCCCC2)n1)/c1ccc2c(c1)OCO2` the value was 87.2%; for `CC(=O)N1N=C(c2cc3ccccc3oc2=O)CC1c1cn(-c2ccccc2)nc1-c1ccc(C)cc1` (stereo not given), 96.4%. In the case of `CCCCN1C(=O)/C(=c2\sc3n(c2=O)C2C(NN=3)N(CC)C(=O)N2CC)c2cccc(C)c21` (stereo not given), the growth is 41.4%.

Regarding `O=C(/C=C/c1cccc(F)c1)c1cccc(OCCCOc2cccc(C(=O)/C=C/c3cccc(F)c3)c2)c1`, the growth was 69.8%. On to `CN1CCN(c2ccc(Nc3nc(NCCCNS(=O)(=O)c4ccc(F)cc4)c4sccc4n3)cc2)CC1`, for which the growth was 29.8%. For `O=C(COc1ccc(/C=C2\C(=O)Nc3ccc(Cl)cc32)cc1)Nc1ccc(Cl)cc1` the value was 68.8%; for `COC(=O)N1CCN(CCNCc2ccc(NC(=O)c3ccc(C)c(C#Cc4cnc5cccnn45)c3)cc2C(F)(F)F)CC1`, 34%.

Take `COc1ccccc1/C=C1\Oc2ccc(O)c(O)c2C1=O`: the growth is 86.3%.

Take `CC(=C(c1ccc(OCCCN(C)C)cc1)c1ccc(OCCCN(C)C)cc1)c1ccc(Cl)cc1`: the growth was 74.9%. Then `CCCc1[nH]c(-c2cc(N)ccc2Cl)c2c1C(=O)CCCC2`, with 75.7%.

`O=C1CSC(c2cn(-c3ccccc3)nc2-c2ccc(Cl)cc2)N1c1ccccc1` (stereo not given): the growth is 102%. For `Cn1c2nc3ccccc3c-2cc2ccccc21` the value was 37.4%; for `NC(=O)c1ncn2c(=O)n(CCF)nnc12`, 88.8%. Then `O=C(CSc1nnc(-c2ccc(Cl)cc2)n1-c1ccccc1)Nc1cccc(F)c1`, with 3.95% (active); and `N#Cc1nc(-c2ccc(Cl)cc2)oc1N1CCC(S(=O)(=O)N2CCOCC2)CC1`, with 103%; and `CC(=O)/C(N=Nc1ccc2oc(=O)ccc2c1)=C(\C)O`, with 8.7% (active). `O=C(O)CC1CCN(c2ccc3nnc(Cl)n3n2)CC1`: the growth was 96.8%. For `Cc1cc(=O)oc2cc(OCCCOc3ccc(/C=C/C(=O)Nc4ccc(Br)cc4)cc3)ccc12` the value was 57.7%; for `N#C/C(=N\Nc1ccc(F)cc1)C(=O)Nc1cc(-c2ccccc2)nn1-c1ccccc1`, -5.1% (active); for `NC1=NC2(CCCC2)N(c2ccc(S(=O)(=O)Nc3nccs3)cc2)C(N)=N1`, 103%. Then `CC(C)Sc1nc(-c2ccccc2)c(C#N)c(N2CCOCC2)n1`, with 68.5%. Then `CCc1cc2c(cc1Cl)nc1c(=O)[nH]c(=O)nc-1n2CCOCC(C)(C)C`, with 80.7%. Turning to `COc1ccc(/C(=N\NC(N)=S)c2ccc(Cl)cc2)cc1OC`, the growth is 18.1%. For `CN1CCN(c2ccc(Nc3nc(NCCCNS(=O)(=O)c4cccc(F)c4)c4sccc4n3)cc2)CC1` the value was 22.8%; for `Cc1ccc(/C(N)=N/C(N)=N/c2nc3ccccc3s2)cc1`, 80.9%.

For the compound `COc1ccccc1N1CCN(C2=C(Cl)C(=O)c3ncccc3C2=O)CC1`, the growth was 19.3%. Then `Cn1cc(-c2nnc(N)nc2-c2c[nH]c3ccc(Br)cc23)c2cc(Br)ccc21`, with 88%; and `Cc1ncn(-c2ccc(/C=N/Nc3ccnc4cc(Cl)ccc34)cc2)c1C`, with -61.6% (active). For `CNC(=O)c1cc(N2CCc3cc(NC(=O)Nc4ccc(N5CCN(C)CC5)c(C(F)(F)F)c4)ccc32)ccn1` the value was 81.4%.

In the case of `O=C(Nc1ccc(Cl)c(C(F)(F)F)c1)Nc1ccc2c(ccn2C(=O)c2cccc(F)c2)c1`, the growth is 0.647% (active). As for `CC(Nc1c(C#N)cnc2ccc(-c3cncc(O)c3)cc12)c1ccccc1` (stereo not given), the growth is 6.53% (active). For `O=S(=O)(Oc1ccc(-c2cn3ccoc3n2)cc1)C1CCCCC1` the value was 95.7%; for `C#CCOc1ccccc1/C=N/Nc1nc(-c2ccc(Cl)cc2)cs1`, 71.9%.
